The nature of assay [1]: ATG_DR4_LXR_CIS: Attagene CIS-FACTORIAL HepG2 Assay for human Liver X Receptor (LXR), DR4 submotif (AID 2282929). Conditions: HepG2 Attagene DR4 cis-reporter, mRNA transcription; AC50: actives raise or lower the signal unless noted; outcome: actives raise or lower the signal unless noted. In a few lines:
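HepG2 cells transiently transfected with cis-promoter-driven multiplexed reporter units (DR4 element) were dosed for 24 h. Reporter mRNA was quantified by RT-PCR, fluorescent primer extension, HpaI digestion and capillary electrophoresis; bidirectional fitting versus DMSO baseline.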

Assay [2] deals with Aryl hydrocarbon receptor (Homo sapiens) (UniProt P35869). Put plainly: ATG_Ahr_CIS: Attagene CIS-FACTORIAL HepG2 Assay for human Aryl Hydrocarbon Receptor (Ahr) (AID 2282930). Conditions: HepG2 AhR cis-factorial reporter transcription; actives raise or lower the signal. Put shortly:
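HepG2 cells transiently transfected with cis-element-driven multiplexed reporter transcription units; endogenous transcription factor activity measured as reporter mRNA 24 h after dosing. RT-PCR, 6-FAM labelling, HpaI digestion, capillary electrophoresis; bidirectional fitting versus DMSO baseline.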

A short description of assay [3]: ATG_AP_1_CIS: Attagene CIS-FACTORIAL HepG2 Assay for human Activator Protein 1 (AP-1) (AID 2282931). Conditions: HepG2 Attagene cis-factorial AP-1 reporter mRNA; actives raise or lower the signal. Put shortly: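 HepG2 cells transiently transfected with cis-element-driven multiplex reporter units; 24 h compound exposure. Reporter mRNA quantified by RT-PCR, FAM-labelled fragments resolved by capillary electrophoresis; bidirectional fit versus DMSO baseline.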

The nature of assay [4]: ATG_AP_2_CIS: Attagene CIS-FACTORIAL HepG2 Assay for human Activator Protein 2 (AP-2) (AID 2282932). Conditions: HepG2 AP-2 cis-reporter, Attagene transcription factor profiling; AC50: actives raise or lower the signal unless noted; outcome: actives raise or lower the signal unless noted. In a few lines: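 Cells (HepG2) transfected with promoter-driven reporter constructs, treated 24 h. Total RNA reverse-transcribed, reporter cDNA PCR-amplified, FAM-labelled by primer extension, digested, resolved by capillary electrophoresis. Activity fitted both directions versus DMSO.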

A short description of assay [5]: ATG_BRE_CIS: Attagene CIS-FACTORIAL HepG2 Assay for human Bone Morphogenetic Protein (BMP) Response Element (BRE) (AID 2282933). Conditions: HepG2 BMP response element reporter, Attagene transcription factor profiling; actives raise or lower the signal. Put shortly: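 Fluorescence-labelled reporter cDNA fragments, separated by capillary electrophoresis, gave the signal for this component of a 52-readout multiplex. HepG2 cells were transfected, exposed to chemicals for 24 h, and compared with DMSO using bidirectional fitting.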

In assay [6] the target is Retinoic acid receptor alpha (Homo sapiens) (UniProt P10276). Put plainly: ATG_DR5_RAR_CIS: Attagene CIS-FACTORIAL HepG2 Assay for human Retinoic Acid Receptor Alpha (RARE), DR5 submotif (AID 2282934). Conditions: HepG2 Attagene cis-factorial RARE DR5 reporter, mRNA; actives raise or lower the signal. Put shortly:
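HepG2 cells transiently transfected with multiplexed reporter units under cis (DR5 RARE) promoters, so endogenous transcription factor activity is measured. After 24 h compound exposure, reporter mRNA is quantified by RT-PCR with fluorescent labelling and capillary electrophoresis; bidirectional fitting versus DMSO.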

Assay [7] deals with Transcription factor E2F1 (Homo sapiens) (UniProt Q01094). Put plainly: ATG_E2F_CIS: Attagene CIS-FACTORIAL HepG2 Assay for human E2F Transcription Factor 1 (AID 2282935). Conditions: HepG2 Attagene cis-reporter, E2F reporter RNA transcripts; actives raise or lower the signal. Put shortly:
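First, HepG2 cells were transfected with reporter transcription units. Next, they were dosed for 24 h. Then RNA was isolated, converted to cDNA, PCR-amplified, FAM-labeled, HpaI-digested and analyzed by capillary electrophoresis.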

A short description of assay [8]: ATG_E_Box_CIS: Attagene CIS-FACTORIAL HepG2 Assay for human Enhancer Box (E-box) (AID 2282936). Conditions: HepG2 E-box cis-reporter transcription, actives raise or lower the signal. Put shortly: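 Endogenous transcription factor activity was sensed in human HepG2 liver cells through transfected cis-promoter reporter units. After 24 h of dosing, total RNA was reverse-transcribed and reporter cDNA resolved by capillary electrophoresis.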

A short description of assay [9]: ATG_M_61_CIS: Attagene CIS-FACTORIAL HepG2 Assay for M61 Transcription Factor (Internal Marker) (AID 2282937). Conditions: HepG2 Attagene CIS-FACTORIAL M61 internal marker reporter; actives raise or lower the signal. In a few lines: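 HepG2 cells transiently transfected with cis-element-driven multiple reporter transcription units, dosed for 24 h. Reporter mRNA measured by RT-PCR, 6-FAM primer-extension labelling, HpaI digestion and capillary electrophoresis; bidirectional fit versus DMSO baseline.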

Assay [10] can be described thus: ATG_EGR_CIS: Attagene CIS-FACTORIAL HepG2 Assay for human Early Growth Response 1 (EGR1) (AID 2282938). Conditions: HepG2 Attagene CIS-FACTORIAL EGR reporter mRNA; actives raise or lower the signal. Put shortly: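 HepG2 cells transiently transfected with cis-promoter-driven multiplexed reporter transcription units; reporter mRNA measured 24 h after compound dosing by RT-PCR, 6-FAM primer extension, HpaI digestion and capillary electrophoresis. Bidirectional fit versus DMSO baseline.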

Assay [11] is described as follows: ATG_ERE_CIS: Attagene CIS-FACTORIAL HepG2 Assay for Estrogen Response Element (ERE) (AID 2282940). Conditions: HepG2 ERE cis-reporter, Attagene RNA transcript; actives raise or lower the signal. Put shortly:
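After a 24 h chemical treatment, RNA from reporter-transfected HepG2 cells is reverse-transcribed, PCR-amplified and fluorescently labelled. Fragments separated by capillary electrophoresis give reporter signal; DMSO serves as negative control.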

Assay [12] can be described thus: ATG_Ets_CIS: Attagene CIS-FACTORIAL HepG2 Assay for human Erythroblast Transformation Specific (ETS) (AID 2282941). Conditions: HepG2 ETS cis-reporter transcription; AC50: actives raise or lower the signal unless noted; outcome: actives raise or lower the signal unless noted. Put shortly: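 RT-PCR/capillary electrophoresis fluorescence read-out of reporter mRNA; HepG2 transient multi-reporter transfection; 24 h compound exposure; gain or loss of signal fitted bidirectionally relative to DMSO.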

Assay [13] addresses Hepatocyte nuclear factor 3-beta (Homo sapiens) (UniProt Q9Y261). Put plainly: ATG_FoxA2_CIS: Attagene CIS-FACTORIAL HepG2 Assay for human Forkhead box A2 (FOXA2) (AID 2282942). Conditions: HepG2 cis-reporter transcription factor activity, 24 h; actives raise or lower the signal. In a few lines: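 HepG2 cells transiently transfected with multiple cis-regulated reporter transcription units, dosed for 24 h. Reporter mRNA measured by RT-PCR, 6-FAM labelling, HpaI digestion and capillary electrophoresis; bidirectional fitting against DMSO baseline.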

A short description of assay [14]: ATG_FoxO_CIS: Attagene CIS-FACTORIAL HepG2 Assay for human Forkhead box O (FoxO) (AID 2282943). Conditions: HepG2 Attagene cis-reporter, FoxO element, mRNA; actives raise or lower the signal. Put shortly:
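HepG2 cells transiently transfected with cis-promoter-driven multiple reporter transcription units; 24 h after chemical dosing, reporter mRNA quantified by RT-PCR, fluorescent primer extension, HpaI digestion and capillary electrophoresis. Bidirectional fitting versus DMSO baseline.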

Assay [15] is described as follows: ATG_GATA_CIS: Attagene CIS-FACTORIAL HepG2 Assay for human GATA Binding Protein (AID 2282944). Conditions: HepG2 GATA cis-element reporter, Attagene multiplex mRNA; actives raise or lower the signal. Put shortly:
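Cells: HepG2, transiently transfected with cis-regulated reporter transcription units. Exposure: 24 h. Detection: RT-PCR plus capillary electrophoresis of FAM-labeled fragments. Analysis: bidirectional, DMSO as baseline.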

The nature of assay [16]: ATG_GLI_CIS: Attagene CIS-FACTORIAL HepG2 Assay for human Zinc Finger Protein GLI1 (AID 2282945). Conditions: HepG2, Attagene cis-factorial reporter mRNA, GLI element; actives raise or lower the signal. In a few lines: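 HepG2 cells transiently transfected with cis-promoter multiplexed reporter units report endogenous transcription factor activity. After 24 h chemical exposure, reporter mRNA was quantified by RT-PCR, 6-FAM labelling, HpaI digestion and capillary electrophoresis, with bidirectional fitting against DMSO.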

The target in assay [17] is Bile acid receptor (Homo sapiens) (UniProt Q96RI1). Put plainly: ATG_IR1_CIS: Attagene CIS-FACTORIAL HepG2 Assay for human Nuclear Receptor Subfamily 1 Group H Member 4 (NR1H4), IR1 submotif (AID 2282946). Conditions: IR1 reporter transcription, actives raise or lower the signal. Put shortly: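 Readout: reporter transcript levels by RT-PCR with fluorescent capillary electrophoresis, from HepG2 cells transiently transfected with multiplexed cis-regulated reporters and dosed 24 h. Gain- or loss-of-signal fitted versus DMSO negative control.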
Sequence of Bile acid receptor (Homo sapiens) (Q96RI1 whole entry, looked up): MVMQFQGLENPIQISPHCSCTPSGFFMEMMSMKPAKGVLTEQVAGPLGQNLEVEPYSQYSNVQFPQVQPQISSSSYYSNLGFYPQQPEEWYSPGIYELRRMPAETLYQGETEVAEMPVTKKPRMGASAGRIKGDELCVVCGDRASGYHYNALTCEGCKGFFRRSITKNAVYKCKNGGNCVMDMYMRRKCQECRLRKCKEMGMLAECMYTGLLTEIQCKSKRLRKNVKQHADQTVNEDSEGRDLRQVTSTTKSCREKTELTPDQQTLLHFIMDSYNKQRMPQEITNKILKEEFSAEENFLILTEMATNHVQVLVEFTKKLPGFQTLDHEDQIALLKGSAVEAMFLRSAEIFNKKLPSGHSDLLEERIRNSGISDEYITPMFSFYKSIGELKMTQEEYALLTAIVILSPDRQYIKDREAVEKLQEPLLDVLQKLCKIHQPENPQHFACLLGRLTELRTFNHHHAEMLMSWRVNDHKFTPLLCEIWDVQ

The nature of assay [18]: ATG_GRE_CIS: Attagene CIS-FACTORIAL HepG2 Assay for human Glucocorticoid Response Elements (GRE) (AID 2282947). Conditions: HepG2 GRE cis-reporter, Attagene multiplex mRNA; AC50: actives raise or lower the signal unless noted; outcome: actives raise or lower the signal unless noted. In a few lines:
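Cells (HepG2) bearing transfected cis-promoter reporter transcription units were treated with chemical for 24 hours. Reporter mRNA was measured via RT-PCR with capillary electrophoresis, and activity was fitted in both directions relative to DMSO.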

The nature of assay [19]: ATG_ISRE_CIS: Attagene CIS-FACTORIAL HepG2 Assay for human Interferon Regulatory Factor 1 (IRF1) binding to an Interferon-Stimulated Response Element (ISRE) (AID 2282948). Conditions: HepG2 ISRE cis-reporter (Attagene), mRNA transcription readout; actives raise or lower the signal. In a few lines:
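Read-out: fluorescent RT-PCR products resolved by capillary electrophoresis, reporting endogenous transcription factor activity via ISRE-driven reporter mRNA in transfected HepG2 cells dosed for 24 h; gain or loss fitted relative to DMSO.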

A short description of assay [20]: ATG_M_19_CIS: Attagene CIS-FACTORIAL HepG2 Assay for M19 Transcription Factor (Internal Marker) (AID 2282939). Conditions: HepG2 Attagene CIS-FACTORIAL M19 internal marker reporter; actives raise or lower the signal. In a few lines:
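HepG2, MRTU transient transfection, 24 h dosing. Total RNA → RT-PCR → 6-FAM primer extension → HpaI digest → CE fluorescence. Bidirectional curve fit, DMSO negative control.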

“And” between values parts separate entries of the source, which are not always exact repeats. Identical values can stand only once. The source made the active and inactive calls. The calls were made as follows: active = hit-call score of the fitted dose curve at least 0.9, where 1 is the maximum; inactive = score below 0.9.

Sequence of Retinoic acid receptor alpha (Homo sapiens) (P10276 whole entry, looked up): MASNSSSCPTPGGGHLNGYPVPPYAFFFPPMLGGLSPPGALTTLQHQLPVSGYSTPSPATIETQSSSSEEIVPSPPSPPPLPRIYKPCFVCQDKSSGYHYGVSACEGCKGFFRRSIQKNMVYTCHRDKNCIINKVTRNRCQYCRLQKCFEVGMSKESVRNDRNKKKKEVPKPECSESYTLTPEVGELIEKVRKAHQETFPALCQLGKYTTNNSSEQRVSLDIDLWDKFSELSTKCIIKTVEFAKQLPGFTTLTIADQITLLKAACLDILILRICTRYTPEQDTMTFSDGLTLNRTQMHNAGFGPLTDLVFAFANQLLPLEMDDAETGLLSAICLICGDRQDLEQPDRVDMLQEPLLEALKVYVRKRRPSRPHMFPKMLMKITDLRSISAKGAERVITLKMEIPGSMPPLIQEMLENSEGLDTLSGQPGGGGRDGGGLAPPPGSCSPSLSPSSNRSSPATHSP
Sequence of Hepatocyte nuclear factor 3-beta (Homo sapiens) (Q9Y261 whole entry, looked up): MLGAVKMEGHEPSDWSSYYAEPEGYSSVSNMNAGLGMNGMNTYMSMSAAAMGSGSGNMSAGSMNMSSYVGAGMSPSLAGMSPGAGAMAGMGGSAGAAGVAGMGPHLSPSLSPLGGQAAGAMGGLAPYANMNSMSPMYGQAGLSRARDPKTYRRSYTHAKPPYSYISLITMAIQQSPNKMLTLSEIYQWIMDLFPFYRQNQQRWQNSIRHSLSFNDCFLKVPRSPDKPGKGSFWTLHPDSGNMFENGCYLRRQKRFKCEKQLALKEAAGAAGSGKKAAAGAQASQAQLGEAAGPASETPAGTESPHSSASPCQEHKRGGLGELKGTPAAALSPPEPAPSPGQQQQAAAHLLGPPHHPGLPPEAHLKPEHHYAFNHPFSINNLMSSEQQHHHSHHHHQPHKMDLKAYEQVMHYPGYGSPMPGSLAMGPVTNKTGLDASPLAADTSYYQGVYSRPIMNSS
Sequence of Transcription factor E2F1 (Homo sapiens) (Q01094 whole entry, looked up): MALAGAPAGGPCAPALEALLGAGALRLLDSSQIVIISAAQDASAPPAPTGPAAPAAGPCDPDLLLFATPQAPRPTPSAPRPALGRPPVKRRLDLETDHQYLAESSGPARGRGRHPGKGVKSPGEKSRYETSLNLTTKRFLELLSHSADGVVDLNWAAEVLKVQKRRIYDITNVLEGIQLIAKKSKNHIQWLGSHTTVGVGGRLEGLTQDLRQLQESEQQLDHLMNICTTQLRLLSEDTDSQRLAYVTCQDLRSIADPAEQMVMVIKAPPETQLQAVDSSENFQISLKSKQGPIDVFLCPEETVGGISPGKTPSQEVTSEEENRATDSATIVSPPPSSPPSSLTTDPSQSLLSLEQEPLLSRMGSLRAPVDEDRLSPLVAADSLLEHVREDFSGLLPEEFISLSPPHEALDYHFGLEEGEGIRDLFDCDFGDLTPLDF
Sequence of Aryl hydrocarbon receptor (Homo sapiens) (P35869 whole entry, looked up): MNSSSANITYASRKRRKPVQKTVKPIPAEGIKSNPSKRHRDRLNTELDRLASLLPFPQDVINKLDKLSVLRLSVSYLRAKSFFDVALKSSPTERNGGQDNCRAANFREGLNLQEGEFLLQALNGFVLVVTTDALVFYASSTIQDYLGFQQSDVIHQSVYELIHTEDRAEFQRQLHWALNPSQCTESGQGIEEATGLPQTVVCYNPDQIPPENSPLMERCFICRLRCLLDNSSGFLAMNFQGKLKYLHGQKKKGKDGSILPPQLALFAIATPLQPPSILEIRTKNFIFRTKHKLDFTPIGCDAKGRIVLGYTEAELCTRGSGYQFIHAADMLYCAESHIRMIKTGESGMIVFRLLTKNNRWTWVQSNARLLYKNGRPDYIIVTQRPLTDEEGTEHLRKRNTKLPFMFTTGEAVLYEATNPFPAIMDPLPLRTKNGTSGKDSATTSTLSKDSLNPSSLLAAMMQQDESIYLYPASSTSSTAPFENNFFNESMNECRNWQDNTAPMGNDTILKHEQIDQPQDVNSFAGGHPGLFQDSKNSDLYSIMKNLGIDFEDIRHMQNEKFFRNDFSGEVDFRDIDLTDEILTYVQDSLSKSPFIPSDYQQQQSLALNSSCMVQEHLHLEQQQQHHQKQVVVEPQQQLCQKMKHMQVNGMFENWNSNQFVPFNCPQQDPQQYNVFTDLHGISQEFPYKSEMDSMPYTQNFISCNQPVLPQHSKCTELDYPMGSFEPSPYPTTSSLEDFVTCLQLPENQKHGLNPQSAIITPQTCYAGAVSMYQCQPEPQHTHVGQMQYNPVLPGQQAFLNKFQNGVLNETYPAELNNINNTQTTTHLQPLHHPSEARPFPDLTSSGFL

As to `CCCCCCCC(OC)OC`, the compound was classed as inactive in assay [1], in assay [2], in [3], in assay [4], in [5] and in [6]. For the same compound, the result in assay [7], in assay [8], in assay [9], in assay [10], in assay [11] and in [12] was inactive. Also, the result in [13], in assay [14], in assay [15], in [16], in [17] and in assay [18] was inactive. Further, in [19], the result was inactive.

For the compound `COc1ccc(C#N)cc1`, the result in assay [1], in [2], in assay [3], in [4], in assay [5] and in assay [6] was inactive. Moreover, the outcome in [7], in [8], in [9], in [10], in [11] and in assay [12] was inactive. The result in assay [14], in [15], in assay [16], in [18] and in [19] was inactive.

`CC(=O)CC(C)C`: the call in assay [1], in assay [2], in [3], in [4], in assay [5] and in assay [6] was inactive. Also, the call in assay [7], in [8], in assay [9], in assay [10], in assay [20] and in assay [12] was inactive. For the same compound, the outcome in [13], in assay [14], in [15], in [16], in assay [18] and in assay [19] was inactive.

As to `CC1CCC(CO)CC1` (stereo unspecified), the result in [1], in assay [2], in assay [3], in [4], in assay [5] and in assay [6] was inactive. Also, the compound was classed as inactive in assay [7], in [8], in [9], in assay [10], in [20] and in [12]. Further, the compound was called inactive in assay [14], in assay [15], in [16] and in [19]. For the same compound, the AC50 in assay [11] was 20 µM (active) and 27.1 µM (active).

On to `OCC(CO)(CBr)CBr`, for which the compound was classed as inactive in assay [1], in assay [2], in [3], in [4], in assay [5] and in [6]. Further, the result in [7], in [8], in assay [9], in [10], in assay [20] and in assay [12] was inactive. The result in assay [13], in assay [14], in assay [15], in assay [16], in [17] and in [18] was inactive. Moreover, the call in assay [19] was inactive.

`CCO[Si](CCC1CCC2OC2C1)(OCC)OCC` (stereo unspecified): the call in assay [1], in [2], in assay [3], in [4], in [5] and in [6] was inactive. Moreover, the call in [7], in assay [8], in [9], in assay [10], in [11] and in assay [12] was inactive. Moreover, the compound was classed as inactive in assay [13], in assay [14], in assay [15], in assay [16], in assay [17] and in assay [19].

Turning to `FC1(F)C=CC(F)(F)C1(F)F`, the result in assay [1], in assay [2], in assay [3], in [4], in [5] and in assay [6] was inactive. Moreover, the compound was called inactive in [7], in [8], in [9], in [10], in [11] and in [12]. In addition, the outcome in assay [13], in [14], in [15], in [16], in assay [17] and in assay [19] was inactive.

The record behind these values is PubChem BioAssay (EPA / NIEHS).
